Source: PubChem BioAssay
Hits are enriched below; roughly 17% of the tested compounds scored in any of these assays.
ClpP mod: qHTS Assay for Activators of ClpP. hit rate 1.9% among 340,000. ATP-dependent Clp protease proteolytic subunit (Bacillus subtilis (strain 168)), P80244. purified B. subtilis ClpP, FRET peptide cleavage, 20 min. Potency, µM (highest dose often 57.5 µM), without a hit: top-dose activity change, negative = active; active = well fitted falling curve with a large enough effect; inconclusive = small, poorly fitted or top-dose-only effect; inactive = no such curve, though single readings can be large or run the other way; also: the source files actives as falling curves though it sought activators and does not explain the sign; nearly all actives have a fitted effect of over 65% in size
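ClpP 10 microg/mL final, pH 8 Tris/KCl buffer with BSA, glycerol, Tween-20; compound pinned in; FRET-FV substrate; RT 20 min; Ex320/Em430; ΔFRET vs ADEP 5.8 microM, DMSO, no enzyme.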
TDP1 block: blocks human tyrosyl-DNA phosphodiesterase 1 | Potency, µM (doses to about 130 µM), for inactives: top-dose activity change, negative = inhibition, usual class: inhibitors | Q9NUW8 | recombinant TDP1, AlphaScreen DNA substrate cleavage | hit rate 0.28% among 350,000; also: % is scaled to controls: 0 for no effect and ±100 for the full control effect; nearly all actives have a fitted effect of over 40% in size
Target sequence (Q9NUW8 whole entry, looked up): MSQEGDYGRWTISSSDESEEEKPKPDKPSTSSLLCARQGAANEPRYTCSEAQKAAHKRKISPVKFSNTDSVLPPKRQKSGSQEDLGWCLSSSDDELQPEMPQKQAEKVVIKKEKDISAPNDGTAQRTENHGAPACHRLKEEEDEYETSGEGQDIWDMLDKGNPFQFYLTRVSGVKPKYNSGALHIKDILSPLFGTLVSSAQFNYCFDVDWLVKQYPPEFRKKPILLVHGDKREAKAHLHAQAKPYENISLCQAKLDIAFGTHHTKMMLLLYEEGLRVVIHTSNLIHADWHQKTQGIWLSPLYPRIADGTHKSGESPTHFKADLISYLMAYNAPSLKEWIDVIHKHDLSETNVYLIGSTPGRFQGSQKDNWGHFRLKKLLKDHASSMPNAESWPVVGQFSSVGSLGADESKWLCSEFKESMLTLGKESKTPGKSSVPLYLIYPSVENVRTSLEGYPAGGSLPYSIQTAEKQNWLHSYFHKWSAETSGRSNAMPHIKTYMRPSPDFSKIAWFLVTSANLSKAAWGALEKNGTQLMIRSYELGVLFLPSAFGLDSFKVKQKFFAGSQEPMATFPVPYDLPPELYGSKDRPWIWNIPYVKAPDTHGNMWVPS
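E. coli-derived human Tdp1, 1 nM final. Cpd preinc 15 min RT; substrate 15 nM final, 5 min RT; AS bead mix 10 ug/ml final, 10 min RT. Signal loss = tyrosine-FITC cleavage. No-enzyme wells = max signal.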
TDP1 cell noCPT: qHTS for Inhibitors of human tyrosyl-DNA phosphodiesterase 1 (TDP1): qHTS in cells in absence of CPT; Potency, µM (highest dose often 46.2 µM), for inactives: top-dose activity change, negative = growth inhibition, hits mostly inhibitors; hit rate 15% among 420,000; DT40 Tdp1-/- hTDP1 cells, no CPT, ATP luminescence, 48 h; also: % is scaled to controls: 0 for no effect and ±100 for the full control effect; nearly all actives have a fitted effect of over 55% in size
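Chicken DT40 Tdp1-/- cells complemented with human TDP1, screened without camptothecin (DMSO vehicle only), 400 cells/well. Compounds pin-transferred, cells incubated at 37 °C for at least 48 hr. Growth read as ATP-dependent luminescence (CellTiter-Glo, 30 min at RT).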
DT40 TDP1 CPT: growth inhibition of DT40 Tdp1-/-;hTDP1 cells with camptothecin (screen for TDP1 inhibitors). chicken DT40 Tdp1-/-;hTDP1 cells + 20 nM CPT, ATP luminescence, 48 h. hit rate 12% among 420,000. Potency, µM (titrated, usually from 46.2 µM), for the others: at the highest dose activity change, negative = growth inhibition, usual class: inhibitors; also: % is scaled to controls: 0 for no effect and ±100 for the full control effect; nearly all actives have a fitted effect of over 55% in size
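Chicken DT40 Tdp1-/- cells complemented with human TDP1, 400 cells/well, exposed to compounds plus 20 nM camptothecin for at least 48 h at 37 C; viability read as ATP content by CellTiter-Glo luminescence.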
* = called active by the depositor; ? = inconclusive; · = no result shown; [ ] = dose if it differs, or a comment. Unless noted, calls follow the shape of the dose curve; as a rule, active = well fitted curve in the direction sought with a large enough effect; inconclusive = small, poorly fitted or top-dose-only effect, or another doubt; inactive = no such curve, though single readings can be large; an effect the other way counts as inactive or inconclusive. Potency is read from the fitted curve at half-maximal effect.

SMILES	ClpP mod	TDP1 block	TDP1 cell noCPT	DT40 TDP1 CPT
Cc1ccc(C)c(SCC(=O)Nc2cc(C)nn2-c2ccc(F)cc2)c1	·	3%	·	·
O=C(NCCc1cccc(Cl)c1)c1ccc(OC2CCN(Cc3ccccn3)CC2)cc1	-5%	·	16µM*	29µM*
Cc1cccc(C(=O)Nc2sc3c(c2C(=O)N2CCCCC2)CCC(C)C3)c1 (centres undefined)	0%	·	?	?
COC(=O)c1ccc(C(=O)Nc2ccc3nc(-c4ccncc4)[nH]c3c2)cc1	1%	·	-12%	?
CC(C)OCCCNC1=C(Cl)C(=O)c2ccccc2C1=O	·	12%	?	?
Cc1nn(Cc2cccc(F)c2)c(C)c1NC(=O)c1c(Cl)cnn1C	1%	8%	?	-28%
CCOc1nc(Nc2ccc(OC)c(Cl)c2)nc(N2CCN(c3ccc(OC)cc3)CC2)n1	-6%	6%	23µM*	18µM*
Cc1ccc(-n2ncc3c2CC(C)(C)CC3NC(=O)CCc2ccncc2)cc1 (centres undefined)	-3%	22µM*	?	?
COc1ccc(CNC(=O)C(CCSC)NS(=O)(=O)c2ccc3c(c2)oc(=O)n3C)cc1 (centres undefined)	1%	1%	-12%	-16%
N#C/C(=C\c1ccc(Cl)cc1)C(=O)Nc1cccnc1	·	4%	-9%	-1%
Cc1cccc(N2CCN(C(=O)COc3noc4nc(C)cc(C)c34)CC2C)c1 (centres undefined)	-3%	·	?	?
CCOC(=O)N1CCc2c(sc3c2C(=O)NC(c2ccc(N(C)C)cc2)N3)C1 (centres undefined)	4%	5%	3.7µM*	2.3µM*
CCN1CCN(CNC(=O)c2cnccn2)CC1	-3%	9%	0%	18µM*
CS(=O)(=O)Nc1ccccc1C(=O)NC1CC2CCC1C2 (centres undefined)	35µM*	5%	-14%	2%
Cn1c(=O)c2c(nc(CN3CCc4ccccc4C3)n2Cc2ccc(F)cc2)n(C)c1=O	-6%	·	18µM*	21µM*
O=C1CN(C(=O)c2cc3ccccc3oc2=O)C(c2ccc(F)cc2)c2cc(F)ccc2N1 (centres undefined)	-18%	1%	-15%	?
COc1cc(NC(=O)c2ccc(-c3cn[nH]c3)c3ccoc23)cc(OC)c1OC	-9%	·	13µM*	12µM*
CC(=O)N1CCC2(CC1)C/C(=N\NC(=S)Nc1ccccc1F)c1cc(O)ccc1O2	25µM*	10%	-14%	-18%
CCOc1ccccc1C(=O)N1CCN(c2cccc(Cl)c2)CC1	-3%	1%	0.16µM*	0.037µM*
Fc1ccc(-n2ncc3c(N4CCC(Cc5ccccc5)CC4)ncnc32)cc1	?	8%	-21%	-29%
O=C(CN1CCN(c2ccc(F)cc2)CC1)Nc1cccnc1Cl	0%	2%	-6%	-28%
Cc1cc(C)cc(OCC(=O)N(Cc2ccco2)Cc2ccccc2Cl)c1	-2%	6%	21µM*	21µM*
Cc1nnsc1C(=O)NC1CCCc2c1cnn2-c1ccccc1F (centres undefined)	-15%	1%	18µM*	10µM*
O=C1c2ccccc2C(c2nnnn2Cc2ccccc2)N1Cc1ccc2c(c1)OCO2 (centres undefined)	-3%	·	-28%	-29%
O=C(C1CCCN(S(=O)(=O)c2cccnc2)C1)N1CCN(c2ccccn2)CC1 (centres undefined)	4%	3%	?	-16%
OC(COc1ccc(-c2ccccc2)cc1)CN1CCCCC1 (centres undefined)	1%	·	26µM*	?
